Assay results as given in PubChem BioAssay (NCATS).
Records with an inconclusive call do not appear. Activity calls are given as the source filed them. Calls follow the shape of the dose curve; as a rule, active = well fitted curve in the direction sought with a large enough effect; inconclusive = small, poorly fitted or top-dose-only effect, or another doubt; inactive = no such curve, though single readings can be large; an effect the other way counts as inactive or inconclusive.

How the values were obtained:
[1] = biological target: Phospholipid hydroperoxide glutathione peroxidase GPX4 (Homo sapiens) (UniProt P36969); test: Primary qHTS Assay for Inhibitors of Recombinant Selenoprotein Glutathione Peroxidase 4 (GPX4) (AID 1845192); also: nearly all actives have a fitted effect of over 65% in size; as to activity change, negative = inhibition: series mostly up to about 50 µM; % is scaled to controls: 0 for no effect and ±100 for the full control effect
Outline: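 Steps: GPX4 plus compound, 30 min RT; add GR/GSH/NADPH master mix; start with cumene hydroperoxide; read 340/450 nm fluorescence at 0 and 15 min. Finals were 200 nM GPX4, 1 mM GSH, 0.5 mM CHP, 0.5 mM NADPH, 100 nM GR.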

[2] = biological target: Luciferin 4-monooxygenase (Photinus pyralis) (UniProt P08659); test: Primary firefly luciferase (FLuc) qHTS assay for identification of artifact compounds. (AID 1845220); also: nearly all actives have a fitted effect of over 60% in size;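 as to activity change, negative = inhibition: series mostly up to about 54 µM; plate controls were DMSO vehicle for no effect and no enzyme for full effect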
Outline: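 Enzymatic FLuc inhibition assay: compounds pre-exposed to luciferin/ATP (10 uM each) for 15 min, then purified P. pyralis enzyme at 10 nM added. Read-out: luminescence at 5 min.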

[3] = Primary fluorescence-based thiol-reactive (MSTI) qHTS assay for identification of artifact compounds. (AID 1845221);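 also: series mostly up to about 54 µM; thiol-reactive compounds lower the probe fluorescence signal; nearly all actives have a fitted effect of over 65% in size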
Outline: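 One-hour, room-temperature, dark incubation of compound with 4 uM MSTI in PBS (pH 7.4, 2% DMSO) precedes a fluorescence read at 525 nm excitation, 598 nm emission; Hill-equation fitting yields concentration-response values.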

[4] = tested on: Nanoluciferase (engineered Oplophorus gracilirostris luciferase); test: Primary Nanoluciferase (NLuc) qHTS assay for identification of artifact compounds. (AID 1845222);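 also: NLuc secreted into diluted conditioned medium of S16 cells; series mostly up to about 54 µM; 0% = DMSO and -100% = no enzyme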
Outline: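 S16 cell supernatant NLuc, 1:55; cpds qHTS; 15 min RT dark; Nano-Glo substrate 1:100, 5 min; luminescence; Hill fit of % inhibition.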

[5] = Primary redox qHTS assay for identification of artifact compounds. (AID 1845223);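 also: 0% = DMSO and 100% = reference compound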
Outline: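 Redox-cycling detection via DTT (250 uM final) oxidation coupled to Amplex Red (25 uM)/HRP (250 mU/mL) in HBSS. 15 min preincubation plus 30 min after DTT, room temperature. Ex/Em 525/598 nm; 4-parameter Hill fit against DMSO and 10 uM DA3003.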

Chain of Phospholipid hydroperoxide glutathione peroxidase GPX4 (Homo sapiens) (P36969 whole entry, looked up): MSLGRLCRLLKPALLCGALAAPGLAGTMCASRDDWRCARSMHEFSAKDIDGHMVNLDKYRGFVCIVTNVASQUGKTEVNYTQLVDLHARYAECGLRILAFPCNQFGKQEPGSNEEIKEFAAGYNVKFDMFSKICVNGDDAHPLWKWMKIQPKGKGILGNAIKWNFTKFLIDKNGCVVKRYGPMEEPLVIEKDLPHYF

CC(C)(O)CNc1nc(Nc2ccnc(C(F)(F)F)c2)nc(-c2cccc(C(F)(F)F)n2)n1
inactive: Potency [1] | Potency [2] | Potency [3] | Potency [4] | Potency [5]

C/C=C(\C)C(=O)O[C@H]1[C@H](O)[C@]2(COC(C)=O)[C@H](O)C[C@]3(C)C(=CCC4[C@@]5(C)CC[C@H](O[C@@H]6O[C@H](C(=O)O)[C@@H](O[C@@H]7O[C@H](CO)[C@@H](O)[C@H](O)[C@H]7O)[C@H](O)[C@H]6O[C@@H]6O[C@H](CO)[C@@H](O)[C@H](O)[C@H]6O)[C@](C)(CO)C5CC[C@]43C)[C@@H]2CC1(C)C (stereo not given in full)
inactive: Potency [1] | outcome [2] inactive [at 11.6 µM] | activity change, negative = thiol reactive [3] 113% [at 11.5 µM] | activity, negative = inhibition [4] 4.32% [at 11.6 µM] | redox activity (% of DA3003) [5] 2.47% [at 11.5 µM]

CC(=O)OC[C@@]12[C@H](O)C[C@@H](C)[C@]3(C[C@@H](c4ccoc4)OC3=O)[C@H]1C[C@H](O)C[C@]21CO1
inactive: Potency [1] | Potency [2] | Potency [3] | Potency [4] | Potency [5]

CC(=O)OC(CSC1CCC(=O)OC(C)CCC(=O)C1)C(=O)O (stereo not given)
inactive: Potency [1] | Potency [2] | Potency [3] | Potency [4] | Potency [5]

CN1C(=O)c2ccccc2-n2c(nc3ccccc3c2=O)/C1=C/c1ccccc1
inactive: Potency [1] | Potency [2] | Potency [3] | Potency [4] | Potency [5]

CC(C)(C)NCc1cc(Nc2ccnc3cc(Cl)ccc23)c2c(c1O)CCCC2
inactive: activity change, negative = inhibition [1] -7.38% [at 0.409 µM] | activity change, negative = inhibition [2] -4.19% [at 0.464 µM] | activity change, negative = thiol reactive [3] -13.7% [at 0.461 µM] | activity, negative = inhibition [4] 1.02% [at 0.464 µM] | redox activity (% of DA3003) [5] -4.12% [at 0.461 µM]

CC(=O)OCC1=C[C@H](O)[C@@H]2C(C(=O)O)=CO[C@@H](O[C@@H]3O[C@H](CO)[C@@H](O)[C@H](O)[C@H]3O)[C@H]12
inactive: Potency [1] | Potency [2] | Potency [3] | Potency [4] | Potency [5]

O=C(O)Cc1nn(Cc2nc3cc(C(F)(F)F)ccc3s2)c(=O)c2nccnc12
inactive: Potency [1] | Potency [2] | Potency [3] | Potency [4] | Potency [5]

CC[C@H](/C=C/[C@@H](C)[C@H]1CC[C@H]2[C@@H]3CC=C4C[C@@H](O)CC[C@]4(C)[C@H]3CC[C@]12C)C(C)C
inactive: activity change, negative = inhibition [1] 1.85% [at 4.52 µM] | activity change, negative = inhibition [2] 2.1% [at 6.45 µM] | activity change, negative = thiol reactive [3] -7.95% [at 6.41 µM] | activity, negative = inhibition [4] 1.22% [at 6.45 µM] | redox activity (% of DA3003) [5] -0.124% [at 6.41 µM]

CN1CCC(c2c[nH]c3ccc(NC(=O)c4ccc(F)cc4)cc23)CC1
inactive: Potency [1] | Potency [2] | Potency [3] | Potency [4] | Potency [5]

COc1cc(/C=C/C(=O)OC[C@H]2O[C@H](O[C@]3(CO)O[C@H](CO)[C@@H](O)[C@@H]3O)[C@H](O)[C@@H](O)[C@@H]2O)cc(OC)c1O
inactive: Potency [1] | Potency [2] | Potency [3] | Potency [4] | Potency [5]

CCOC(=O)[C@H]1O[C@@H]1C(=O)N[C@@H](CC(C)C)C(=O)NCCC(C)C
inactive: Potency [1] | Potency [2] | Potency [3] | Potency [4] | Potency [5]

CC1OC(OC2C(C)OC(OC3C(OC(=O)/C=C/c4ccc(O)cc4)C(CO)OC(OC4(COC(=O)/C=C/c5ccc(O)cc5)OC(CO)C(O)C4O)C3OC3OCC(O)(CO)C3O)C(O)C2O)C(O)C(O)C1O (stereo not given)
inactive: Potency [1] | activity change, negative = inhibition [2] -0.562% [at 11.6 µM] | activity change, negative = thiol reactive [3] 1.76% [at 11.5 µM] | activity, negative = inhibition [4] 0.249% [at 11.6 µM] | redox activity (% of DA3003) [5] -13.7% [at 11.5 µM]

C=C1C(O[C@@H]2O[C@H](CO)[C@@H](O)[C@H](O)[C@@H]2O)CC2C(C)(C)C(O)CCC2(C)C1CC/C(C)=C\CO (stereo not given in full)
inactive: Potency [1] | Potency [2] | Potency [3] | Potency [4] | Potency [5]

COc1cc(O[C@@H]2O[C@H](CO)[C@@H](O)[C@H](O)[C@H]2O)c(CCC(=O)OC[C@H]2O[C@@H](Oc3cc(OC)c(C4OC(=O)C(C)(O)C4O)cc3CCC(=O)O)[C@H](O)[C@@H](O)[C@@H]2O)cc1C1OC(=O)C(C)(O)C1O (stereo not given in full)
inactive: Potency [1] | activity change, negative = inhibition [2] 1.78% [at 11.6 µM] | activity change, negative = thiol reactive [3] 56% [at 11.5 µM] | activity, negative = inhibition [4] 0.289% [at 11.6 µM] | redox activity (% of DA3003) [5] -16.2% [at 11.5 µM]

Clc1ccc2c(c1)C1=NCCN1c1c(-c3noc(C4CC4)n3)ncn1-2
inactive: Potency [1] | Potency [2] | Potency [3] | Potency [4] | Potency [5]

COc1ncc(-c2ccc3c(Nc4cc(Oc5cc(F)cc(F)c5)cc(C(=O)O)c4)c(S(=O)(=O)NC4CC4)cnc3c2)c(OC)n1
inactive: Potency [1] | Potency [2] | Potency [3] | Potency [4] | Potency [5]

COc1c2c(c(C)c3c1C(=O)OC3)OC1(C)CC(O)C3(O)C(C)(C)OC(=O)CCC3(C)C1C2 (stereo not given)
inactive: Potency [1] | Potency [2] | Potency [3] | Potency [4] | Potency [5]

COC1=CC(=O)O[C@@H](CCc2ccccc2)[C@@H]1O
inactive: Potency [1] | Potency [2] | Potency [3] | Potency [4] | Potency [5]
